# Potency and affinity values are given separately. Inconclusive results are not listed. A call without a number means that no potency is given here. The source made the active and inactive calls.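 How the source made its calls: active means signal loss from cell killing with fitted potency at or below twice the top valid dose; inconclusive means flat drop of 30 to 70%, or unreliable curve fit; inactive means opposite direction, flat within 30%, or weaker potency.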
# Experiment: viability loss in A549 lung cancer cells – cell-based, cherry-picks, 26 µM top dose, cytotoxicity control, dose response (AID 1053119)
# Settings: CellTiter-Glo ATP luminescence, 72 h; series mostly up to 26 µM
structure (smiles),measurement,value
C=C1C(=O)O[C@@H]2C[C@@H](C)[C@@H]3C=CC(=O)[C@@]3(C)[C@@H](O)[C@H]12,outcome,inactive
